Assay [1] is described as follows: resazurin metabolic signal in HepG2 cells – cell-based, resazurin fluorescence, 24 h, PK04 Diversity Set, profiling panel (AID 1172). Also: test concentration not given here. The note with it: HepG2 viability, higher = more signal. On the technique in general: Resazurin is reduced to fluorescent resorufin, in cell work by metabolically active cells.
Assay [2] in a line: budding yeast growth changes without added modifier – OD600, strain BY4716, 24 h, basal condition, primary screen (AID 1173). The settings on record: S. cerevisiae BY4716 growth, OD600, 24 h; higher = more signal, called active from +8 up or from −8 down.
Assay [3] in a line: viability profiling in MM1S myeloma cells – cell-based, resazurin fluorescence, basal, 24 h, PK04 Diversity Set, profiling panel (AID 1174). Also: test concentration not given here. The note with it: higher = more signal, called active from +8 up or from −8 down.
The target of assay [4] is Dihydroorotate dehydrogenase (quinone), mitochondrial (Plasmodium falciparum (isolate 3D7)) (UniProt Q08210). Kind of assay: inhibition of P. falciparum DHODH – biochemical, C-terminal His tag, absorbance 600 nm, primary screen (AID 1175).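 Also: recombinant parasite enzyme with a five histidine tag at its C terminus; test concentration not given here.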 The settings on record: PfDHODH enzyme, DCIP absorbance 600 nm; higher = more signal, called active from +8 up or from −8 down.
A short description of assay [5]: growth modulation of vineyard yeast isolate – strain RM11-1a, OD600, basal, 24 h, primary screen (AID 1177).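 Also: cultures grown under basal conditions with no added stressor; test concentration not given here.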 The settings on record: S. cerevisiae RM11-1a growth, OD600, 24 h; higher = more signal, called active from +8 up or from −8 down.
The nature of assay [6]: growth of efflux-deficient E. coli DRC39 – strain DRC39, OD650, 24 h, E. coli filamentation inducers, primary screen (AID 1178).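 Also: growth measured as culture turbidity by optical density at 650 nm; test concentration not given here.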 The settings on record: E. coli DRC39 acrAB, higher = more signal, called active from +8 up or from −8 down.
Assay [7] can be described thus: growth of efflux-deficient E. coli DRC39 – strain DRC39, OD650, 48 h, E. coli filamentation inducers, primary screen (AID 1179).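 Also: screen aims at cell division blockers that make cells filament.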 The settings on record: E. coli DRC39 delta-acrAB growth, higher = more signal, called active from +8 up or from −8 down.
Assay [8] in a line: viability profiling in RPMI8226 myeloma cells – cell-based, resazurin fluorescence, basal, 24 h, PK04 Diversity Set, profiling panel (AID 1180).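 Also: RPMI8826 multiple myeloma cell line at 5000 cells per well; test concentration not given here.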 The note with it: higher = more signal.
The target in assay [9] is E3 ubiquitin-protein ligase XIAP (Homo sapiens) (UniProt P98170). The assay can be described thus: small molecules binding XIAP protein – biophysical, small-molecule microarray, fluorescence 635 nm, primary screen (AID 1181).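 Also: score merges 667 nm emission and signal to noise over triplicate slides.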 The settings on record: higher = more signal.

Among the data in PubChem BioAssay are z-score and composite z-score values, retold here.

Each structure is given as a SMILES string. Active and inactive are the calls of the source.

Sequence of E3 ubiquitin-protein ligase XIAP (Homo sapiens) (P98170 whole entry, looked up): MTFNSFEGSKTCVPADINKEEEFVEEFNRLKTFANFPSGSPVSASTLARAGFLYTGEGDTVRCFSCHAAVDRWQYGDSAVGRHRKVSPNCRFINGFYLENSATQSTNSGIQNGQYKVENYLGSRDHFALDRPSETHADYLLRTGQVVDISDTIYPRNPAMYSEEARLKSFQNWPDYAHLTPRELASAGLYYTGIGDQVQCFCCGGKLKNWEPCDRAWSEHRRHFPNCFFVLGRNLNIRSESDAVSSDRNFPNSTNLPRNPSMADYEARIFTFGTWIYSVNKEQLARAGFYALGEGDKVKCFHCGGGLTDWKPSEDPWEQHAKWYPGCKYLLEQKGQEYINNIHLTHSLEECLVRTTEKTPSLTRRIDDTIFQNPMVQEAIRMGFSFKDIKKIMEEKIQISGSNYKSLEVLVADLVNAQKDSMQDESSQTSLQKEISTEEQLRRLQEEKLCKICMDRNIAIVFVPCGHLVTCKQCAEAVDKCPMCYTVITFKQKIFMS
Sequence of Dihydroorotate dehydrogenase (quinone), mitochondrial (Plasmodium falciparum (isolate 3D7)) (Q08210 whole entry, looked up): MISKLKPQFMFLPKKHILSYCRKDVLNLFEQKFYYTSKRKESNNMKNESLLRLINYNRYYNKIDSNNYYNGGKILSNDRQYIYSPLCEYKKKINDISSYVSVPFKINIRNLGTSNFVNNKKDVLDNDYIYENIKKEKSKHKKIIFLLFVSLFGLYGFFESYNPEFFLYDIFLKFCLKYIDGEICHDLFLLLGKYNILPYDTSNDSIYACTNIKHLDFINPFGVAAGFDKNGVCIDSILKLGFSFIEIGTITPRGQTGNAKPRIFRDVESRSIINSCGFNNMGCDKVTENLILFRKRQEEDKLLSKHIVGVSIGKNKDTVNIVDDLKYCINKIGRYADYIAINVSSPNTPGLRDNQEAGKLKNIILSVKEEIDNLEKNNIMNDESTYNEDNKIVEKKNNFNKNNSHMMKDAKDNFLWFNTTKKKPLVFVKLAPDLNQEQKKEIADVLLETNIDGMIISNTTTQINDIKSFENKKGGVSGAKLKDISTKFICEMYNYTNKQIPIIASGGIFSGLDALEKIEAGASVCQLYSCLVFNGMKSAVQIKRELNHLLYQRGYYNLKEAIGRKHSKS

Consider `CC(C)CN1C(=O)[C@@]2(Cc3ccccc31)c1ccccc1C(=O)N(C1CCCCC1)[C@H]2c1ccc(CO)cc1`, for which the z-score in assay [1] was 0.0515; in assay [2], -1.91 (inactive); in assay [3], 1.05 (inactive); in assay [5], -1.12 (inactive); in assay [6], 0.164 (inactive); in [7], 0.464 (inactive). In addition, the z-score in assay [8] stood at 1.21. For the same molecule, the composite z-score was -2.88 (inactive) in assay [4] and 0.377 in assay [9].
For `C=CCN1C(=O)[C@]2(O[C@H](CCn3cc(CCO)nn3)[C@@H]([Si](C)(C)c3ccc(OC)cc3)[C@@H]2C)c2cc(NC(=O)c3ccc(OC)cc3)ccc21`, the z-score in assay [1] is -1.89; in assay [2], -2.6 (inactive); in [3], -4.32 (inactive); in assay [5] it was 1.23 (inactive); in assay [6] it was 1.8 (inactive); in [7] it was 0.797 (inactive). The same molecule displayed a z-score in [8] of -4.33. Besides, the composite z-score was 1.31 (inactive) in [4] and -0.104 in assay [9].
`C[C@@H]1CC[C@H]2C(=O)N3CCC[C@H]3C(=O)N2[C@H]1c1ccc(Br)cc1`: the z-score in assay [1] is 1.55; in assay [2], -0.654 (inactive); in assay [3], 0.864 (inactive); in [5], 0.393 (inactive); in assay [6], 0.898 (inactive); in assay [7], 0.8 (inactive). The same molecule registered a z-score in [8] of 0.506. Also, the composite z-score in assay [4] is 0.238 (inactive); in [9], -0.193.
`CCCNC(=O)[C@@]1(Sc2ccc(C)cc2)CC(=O)N(Cc2ccccc2Cl)[C@@H]1c1ccc(CO)cc1`: the z-score in [1] is -0.48; in [2], -0.573 (inactive); in assay [3] it was 1.12 (inactive); in assay [5], -2.58 (inactive); in [6], 1.23 (inactive); in [7], 0.337 (inactive). The molecule also had a z-score in [8] of 1.13. Besides, the composite z-score in [4] was -3.67 (inactive); in [9] it was 0.105.
In the case of `O=C(NCc1ccccc1)[C@@]1(CCS(=O)(=O)c2ccccc2)COC(c2ccc(OCCCO)cc2)=N1`, the z-score is 0.929 in assay [1]; 0.0648 (inactive) in [2]; -0.12 (inactive) in [3]; 1.52 (inactive) in assay [5]; 2.95 (inactive) in [6]; 1.9 (inactive) in [7]. In assay [8], the z-score is -0.0092. In addition, the composite z-score was -0.297 (inactive) in assay [4] and 0.272 in [9].
For the molecule `C=CCc1cccc([C@H]2N[C@H](C(=O)O)CC[C@@H]2C)c1`, the z-score is 0.615 in assay [1]; 0.182 (inactive) in assay [2]; 0.948 (inactive) in assay [3]; 1.14 (inactive) in assay [5]; 0.0903 (inactive) in [6]; 0.129 (inactive) in assay [7]. The molecule further yielded a z-score in assay [8] of 1.02. The composite z-score in assay [4] was 1.09 (inactive); in [9] it was -0.0476.
In the case of `C=CCNC(=O)[C@@H]1[C@H]2C(=O)O[C@H](c3ccccc3)[C@H](c3ccccc3)N2[C@H](c2ccc(OCCO)cc2)[C@@]12C(=O)N(C(=O)OCCOC)c1ccc(C#CC3(O)CCCCCC3)cc12`, the z-score in assay [1] was 0.14; in [2], -0.985 (inactive); in [3] it was 0.39 (inactive); in assay [5] it was 0.442 (inactive); in assay [6] it was 0.862 (inactive); in [7], 0.351 (inactive). In [8], the z-score turned out to be 0.239. The values for the composite z-score in [4] and in [9] were -1.57 (inactive) and 0.276, respectively.
On to `CO[C@H]1COC(=O)[C@@H](C)NC(=O)CC=C[C@@H](C)[C@H](OC)COC(=O)CC=C[C@@H]1C`, for which the z-score is 1.16 in assay [1]; -2.42 (inactive) in assay [2]; 0.563 (inactive) in assay [3]; -2.65 (inactive) in assay [5]; 1.03 (inactive) in assay [6]; 0.505 (inactive) in assay [7]. In assay [8], this molecule came in with a z-score of 0.477. Further, the results for the composite z-score in assay [4] and in assay [9] were -0.336 (inactive) and -0.271, respectively.
Regarding `COc1ccc([Si](C)(C)[C@H]2[C@H](CCO)O[C@@]3(C(=O)N(Cc4ccccc4)c4ccc(N5C(=O)c6cccc7cccc5c67)cc43)[C@@H]2C)cc1`, the z-score in assay [1] was 0.175; in assay [2] it was 0.432 (inactive); in assay [3] it was -2.33 (inactive); in assay [5] it was 4.08 (inactive); in assay [6], 2.4 (inactive); in [7] it was 2.17 (inactive). The same molecule displayed a z-score in assay [8] of -2.04. For the same molecule, the results for the composite z-score in assay [4] and in [9] were 0.386 (inactive) and -0.0473, respectively.
Take `COc1cccc([C@@H]2[C@@H](C)CC[C@H]3C(=O)N(C)[C@@H](C(C)C)C(=O)N23)c1`: the z-score in assay [1] is 0.989; in assay [2], -1.32 (inactive); in assay [3], 0.708 (inactive); in assay [5], 0.192 (inactive); in [6] it was 0.847 (inactive); in [7] it was 0.836 (inactive). Also, the z-score in assay [8] amounted to 1.67. Further, the composite z-score is 0.295 (inactive) in assay [4] and 0.258 in [9].
For `C=CC[C@]1(C(=O)NCC(O)CO)N=C(c2ccc(OCCCO)cc2)O[C@H]1c1ccccc1` (stereo partly specified), the z-score was 0.766 in assay [1]; -1.49 (inactive) in assay [2]; 0.776 (inactive) in [3]; -1.07 (inactive) in assay [5]; 1.44 (inactive) in assay [6]; 0.199 (inactive) in assay [7]. In assay [8], the z-score stood at 1.01. The results for the composite z-score in assay [4] and in assay [9] were -0.537 (inactive) and -0.0102, respectively.
For `CCCCO[C@H]1C[C@H]2C(Br)=C[C@@]1(CO)C(=O)[C@]21CO1`, the z-score in assay [1] is 1.24; in assay [2], -3.84 (inactive); in [3], 1.07 (inactive); in assay [5], -1.86 (inactive); in assay [6] it was 2.66 (inactive); in assay [7], 1.48 (inactive). In assay [8], this molecule yielded a z-score of 0.999. Also, the composite z-score is -0.343 (inactive) in assay [4] and -0.02 in assay [9].
As for `O=C1O[C@@H](c2ccccc2)[C@@H](c2ccccc2)N2[C@@H](c3ccc(O)cc3)[C@]3(C(=O)Nc4ccc(C#CC5(O)CCCCCC5)cc43)[C@@H](C(=O)Nc3nc4ccccc4s3)[C@H]12`, the z-score was 0.527 in [1]; -0.657 (inactive) in [2]; 1.19 (inactive) in assay [3]; 0.74 (inactive) in assay [5]; 0.597 (inactive) in assay [6]; 0.946 (inactive) in assay [7]. For the same molecule, in [8], the z-score came out at 0.88. The composite z-score in assay [4] was -0.067 (inactive); in assay [9], -0.184.
With `CCN1C(C)=C(C(=O)OC)[C@@H](c2ccccc2)N2C(=O)[C@@]3(C(=O)OC)O[C@@]12[C@@H]1C(=O)CCC[C@@H]13`, the z-score in [1] is 0.584; in [2], -0.99 (inactive); in assay [3] it was 1.03 (inactive); in [5], 0.989 (inactive); in assay [6], -0.275 (inactive); in assay [7], -0.0144 (inactive). Further, the z-score in assay [8] came out at 0.835. In addition, the composite z-score is -1.39 (inactive) in [4] and 0.111 in assay [9].
